Source: PubChem BioAssay (NCATS)
Values joined by “and” are separate entries in the source; they are usually repeats but may differ in a detail not shown here. Equal entries are not always repeated. Inconclusive results are not listed. Active and inactive are the calls of the source. Unless noted, calls follow the shape of the dose curve; as a rule, active = well fitted inhibition curve with a large enough effect; inconclusive = small, poorly fitted or top-dose-only effect; inactive = flat fitted curve, though single readings scatter.

Columns and labels:
[1] = Drug repurposing screens with cells derived from glioblastoma tumor samples (AID 1345199); settings: GBM patient neurospheres viability, ATP luminescence, 48 h; also: % is scaled to controls: 0 for no effect and ±100 for the full control effect; nearly all actives have a fitted effect of over 40% in size
In short: (§1)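 Four patient lines of CD133+ GBM neurospheres were screened at several concentrations; hits were retested in those lines plus three slower-growing GBM lines, using 48-hour treatment and ATP-based viability.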

astro = control astrocytes; test: as above; settings: viability, ATP luminescence, 48 h; series mostly up to 45.9 µM
In short: as §1

[2] = biological target: Nuclear receptor subfamily 1 group I member 2 (Rattus norvegicus) (UniProt Q9R1A7); test: qHTS assay for small molecule activators of the rat pregnane X receptor (rPXR) signaling pathway (AID 651751; call rule not given here; also: 0% is about no effect); settings: rPXR reporter cells, luciferase (One-Glo), 24 h
Sequence of Nuclear receptor subfamily 1 group I member 2 (Rattus norvegicus) (Q9R1A7 whole entry, looked up): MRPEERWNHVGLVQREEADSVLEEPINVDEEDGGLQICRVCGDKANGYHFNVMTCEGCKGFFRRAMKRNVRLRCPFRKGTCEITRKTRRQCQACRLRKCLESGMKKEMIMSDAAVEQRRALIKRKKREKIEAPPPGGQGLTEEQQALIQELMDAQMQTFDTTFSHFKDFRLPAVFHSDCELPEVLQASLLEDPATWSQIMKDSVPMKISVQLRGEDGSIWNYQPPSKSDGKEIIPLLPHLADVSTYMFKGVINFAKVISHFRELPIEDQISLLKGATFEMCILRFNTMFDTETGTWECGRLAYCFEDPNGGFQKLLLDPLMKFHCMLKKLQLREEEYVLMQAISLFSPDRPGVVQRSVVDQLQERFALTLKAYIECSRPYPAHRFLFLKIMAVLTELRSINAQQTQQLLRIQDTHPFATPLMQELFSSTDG

[3] = qHTS assay for small molecule activators of the human pregnane X receptor (PXR) signaling pathway (AID 720659; call rule not given here; also: 0% is about no effect); settings: DPX-2 HepG2 CYP3A4-luciferase, 24 h; series mostly up to 92.3 µM
[4] = at 45.9 µM (top of the series), tumour line B
[5] = at 45.9 µM (top of the series), tumour line D
[6] = at 46 µM (top of the series), tumour line A
[7] = at 46.1 µM (top of the series), tumour line C

CCCCC(CC)COS(=O)(=O)O (configuration not stated)
inactive: activity, negative = cell killing [1, 4] -6.03% | activity, negative = cell killing [1, 5] -2.06% | activity, negative = cell killing [1, 6] -18.8% | activity, negative = cell killing [1, 7] -4.44% | Potency (astro) | max response [2] 0.915% | outcome [3]

C[C@H](CCC(=O)O)[C@H]1CC[C@H]2[C@@H]3CC[C@@H]4C[C@H](O)CC[C@]4(C)[C@H]3C[C@H](O)[C@]12C
inactive: activity, negative = cell killing [1, 4] -4.54% | activity, negative = cell killing [1, 5] 7.18% | activity, negative = cell killing [1, 6] -19.5% | activity, negative = cell killing [1, 7] -8.85% | Potency (astro) | max response [2] -12.5%

Nc1nccs1
inactive: activity, negative = cell killing [1, 4] -17.5% | activity, negative = cell killing [1, 5] -10.5% | activity, negative = cell killing [1, 6] -20.4% | activity, negative = cell killing [1, 7] -24.6% | Potency (astro) | max response [2] -2.21% | outcome [3]

CO/N=C(\C(=O)N[C@@H]1C(=O)N2C(C(=O)O)=C(C[N+]3(C)CCCC3)CS[C@H]12)c1csc(N)n1
inactive: activity, negative = cell killing [1, 4] -2.14% | activity, negative = cell killing [1, 5] 5.4% | activity, negative = cell killing [1, 6] -4.98% | activity, negative = cell killing [1, 7] -21.1% | Potency (astro)

C=C(C)C1CC=C(C)CC1 (configuration not stated)
inactive: activity, negative = cell killing [1, 4] -13.3% | activity, negative = cell killing [1, 5] -4.33% | activity, negative = cell killing [1, 6] -25% | activity, negative = cell killing [1, 7] -2.45% | Potency (astro) | max response [2] 7.4% and -2.46%

CC(=O)Nc1c(I)c(C(=O)O)c(I)c(N(C)C(C)=O)c1I
inactive: activity, negative = cell killing [1, 4] 6.39% | activity, negative = cell killing [1, 5] 5.92% | activity, negative = cell killing [1, 6] -22.3% | activity, negative = cell killing [1, 7] 7.24% | Potency (astro)

CC(C)O
inactive: activity, negative = cell killing [1, 4] -6.9% | activity, negative = cell killing [1, 5] -24.5% | activity, negative = cell killing [1, 6] -15.4% | activity, negative = cell killing [1, 7] -14.2% | Potency (astro) | max response [2] -7.02% | outcome [3]

CC(=O)N[C@@H]1C(O[C@H]2O[C@H](C(=O)O)C(O)[C@H](O)[C@H]2O)[C@H](O)[C@@H](CO)O[C@H]1O[C@@H]1C(C(=O)O)O[C@@H](O[C@H]2[C@H](O)[C@@H](CO)OC(O)[C@@H]2NC(C)=O)[C@H](O)[C@H]1O (some centres not stated)
inactive: activity, negative = cell killing [1, 4] -6.99% | activity, negative = cell killing [1, 5] -9.84% | activity, negative = cell killing [1, 6] -10.4% | activity, negative = cell killing [1, 7] -7.36% | Potency (astro)

CCN(CC)C(=S)S
inactive: activity, negative = cell killing [1, 4] -1.95% | activity, negative = cell killing [1, 5] -9.18% | activity, negative = cell killing [1, 6] -29.6% | activity, negative = cell killing [1, 7] -13.5% | Potency (astro)

Cc1ccc(S(=O)(=O)O)cc1C
inactive: activity, negative = cell killing [1, 4] -6.15% | activity, negative = cell killing [1, 5] 0.633% | activity, negative = cell killing [1, 6] -2.37% | activity, negative = cell killing [1, 7] -2.17% | Potency (astro) | max response [2] 0.795% | outcome [3]

CC1C(=O)CC2C3(C)CCC2(C(C)C(=O)O)C(=O)C13 (configuration not stated)
inactive: activity, negative = cell killing [1, 4] -19.4% | activity, negative = cell killing [1, 5] 8.38% | activity, negative = cell killing [1, 6] -22.7% | activity, negative = cell killing [1, 7] -6.43% | Potency (astro)

C[Si](C)(C)O[Si](C)(C)C
inactive: activity, negative = cell killing [1, 4] -9.61% | activity, negative = cell killing [1, 5] -4.16% | activity, negative = cell killing [1, 6] -2.42% | activity, negative = cell killing [1, 7] -22.1% | Potency (astro) | max response [2] -0.472% | outcome [3]

O=C1NC(=O)[C@H]2[C@@H]1[C@@H]1C=C[C@H]2C1
inactive: activity, negative = cell killing [1, 4] -11.5% | activity, negative = cell killing [1, 5] -1.45% | activity, negative = cell killing [1, 6] -23% | activity, negative = cell killing [1, 7] -6.43% | Potency (astro)
